The sample as a whole holds a higher share of hits than the screen did.
Tb PYK inh – blocks Trypanosoma brucei pyruvate kinase | Q57TT1 | TbPYK enzyme, Kinase-Glo Plus ATP luminescence, 45 min | Potency, µM (top dose mostly 76.8 µM), for inactives: at the top dose activity, negative = inhibition, actives largely listed as inhibitors | hit rate 0.12% among 410,000 | AID 624173; active = well fitted curve in the direction sought with a large enough effect; inconclusive = small, poorly fitted or top-dose-only effect, or another doubt; inactive = no such curve, though single readings can be large; an effect the other way counts as inactive or inconclusive; note: potency is the fitted concentration of half-maximal effect; % is set by controls: 0 for no effect and ±100 for the full control effect; nearly all actives have a fitted effect of over 50% in size
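Readout: single end-point luminescence (Kinase-Glo Plus, 10 min). Reaction conditions were TbPYK/substrate plus 130 uM ADP, 45 min at RT, pH 7.2 TEA buffer. No-enzyme wells served as controls, and data were normalized before concentration-response fitting.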
LmPK inhibitor – blocks Leishmania mexicana pyruvate kinase activity; Q27686; purified LmPK, Kinase-Glo ATP luminescence, 1 h; Potency, µM (top dose mostly 57.5 µM), for the others: at the top dose activity change, negative = inhibition, hits mostly inhibitors; hit rate 0.37% among 290,000; AID 1721; active = well fitted curve in the direction sought with a large enough effect; inconclusive = small, poorly fitted or top-dose-only effect, or another doubt; inactive = no such curve, though single readings can be large; an effect the other way counts as inactive or inconclusive; note: potency is the fitted concentration of half-maximal effect; % is set by controls: 0 for no effect and ±100 for the full control effect
Target sequence (Q27686 whole entry, looked up): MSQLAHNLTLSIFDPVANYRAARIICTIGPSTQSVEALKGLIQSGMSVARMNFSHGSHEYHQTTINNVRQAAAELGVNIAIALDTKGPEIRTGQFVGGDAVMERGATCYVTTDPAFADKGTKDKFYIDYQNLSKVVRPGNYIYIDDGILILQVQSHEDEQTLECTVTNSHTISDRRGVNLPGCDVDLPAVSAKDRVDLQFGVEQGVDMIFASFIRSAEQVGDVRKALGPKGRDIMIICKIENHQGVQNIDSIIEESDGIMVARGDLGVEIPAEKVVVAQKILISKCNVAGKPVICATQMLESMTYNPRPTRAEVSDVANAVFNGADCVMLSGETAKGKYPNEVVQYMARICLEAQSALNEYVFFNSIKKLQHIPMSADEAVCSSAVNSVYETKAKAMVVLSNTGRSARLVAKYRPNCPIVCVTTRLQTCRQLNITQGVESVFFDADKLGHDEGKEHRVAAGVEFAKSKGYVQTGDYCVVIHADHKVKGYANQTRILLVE
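Screened at intermediate enzyme activity to detect both inhibitors and activators: LmPK at 0.1 nM, with a 0.5 nM enzyme column as activation reference. PEP 0.5 mM, ADP 0.1 mM; ATP detected by luminescence after 1 h.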
SARS PLP yeast – SARS-CoV PLP inhibition in yeast. S. cerevisiae expressing SARS-CoV PLpro, growth rescue. Potency, µM (doses to about 32.9 µM), for the others: top-dose activity, positive = growth rescue, actives largely listed as activators. hit rate 0.19% among 330,000; note: potency is the fitted concentration of half-maximal effect; 0% is about no effect; nearly all actives have a fitted effect of over 55% in size
Shiga toxin inh – inhibitors of Shiga toxin in Vero cells | Vero cells, Shiga toxin protein synthesis inhibition reporter | inhibition, % at 38.7 µM | hit rate 9.2% among 290,000 | AID 2315; in the data active = inhibition mostly above about 28%, no sharp cut-off; inactive = mostly below about 43%; note: 0% is about no effect
NS1 function inh – influenza NS1 inhibition. Potency, µM (top dose mostly 46.1 µM), for inactives: at the top dose activity, positive = more growth. hit rate 0.4% among 270,000. AID 2326; note: potency is the fitted concentration of half-maximal effect; actives are rising curves; nearly all actives have a fitted effect of over 50% in size
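Compounds were scored for reversing the slow growth caused by influenza A NS1 in S. cerevisiae, measured by optical density at 600 nm. Assay medium contained 2% galactose at pH 6.0; NS1-free yeast of the same strain were the positive control.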
CHX counter – counter-screen for Shiga toxin inhibitors: cycloheximide protein synthesis inhibition; AID 2314; max response, %; hit rate 12% among 300,000; cell reporter, cycloheximide protein synthesis inhibition counterscreen; in the data active = max response mostly above about 13%, no sharp cut-off; inactive = mostly below about 14%; note: read at 38.3 µM for the half of the compounds with a filed dose; 0% is about no effect
Flu NS1 inh – influenza NS1 function inhibition validation; 1,400 tested, under 10 active; AID 492980; influenza NS1 function cell assay, 15-point titration; shares compounds with NS1 function inh; activity change, negative = inhibition, % at 32.9 µM; note: 0% is about no effect
PR8 titer – reduces influenza A/PR/8/34 replication in MDCK cells; shares compounds with NS1 function inh; AID 504647; virus titer (log TCID50), log10 TCID50 at 5 µM; hit rate 30% among 95; MDCK infected influenza A/PR/8/34, virus titer TCID50; stronger effect = lower value; call rule not given here
Numbers without * were called inactive; ? = inconclusive; . = not tested or not shown; [ ] = remark or other dose. Unless noted, calls come from the whole dose curve.

SMILES | Tb PYK inh | LmPK inhibitor | SARS PLP yeast | Shiga toxin inh | NS1 function inh | CHX counter | Flu NS1 inh | others
CCCCn1nnnc1C1(C)CCC(=O)N1C1CC1 (stereo unspecified) | 0% | . | . | . | . | . | .
O=C(CSc1nc(=O)n(CCN2CCOCC2)c2c1CCCC2)Nc1cccc([N+](=O)[O-])c1 | -5% | . | 1% | . | . | . | .
COc1cc(/C=C2\C(=O)NC(=O)N(c3ccccc3)C2=O)cc(OC)c1OC | ? | 2% | 11% | 36 | 7.9µM* | 1 | 11
O=C(NNC(=O)C1CC(c2cccs2)=NO1)Nc1ccc(Cl)cc1 (stereo unspecified) | -7% | 1% | -1% | 3 | -7% | -3 | .
CCOC(=O)C1CCN(C(=O)CS(=O)Cc2nc(-c3ccc(C)cc3)oc2C)CC1 (stereo unspecified) | 2% | 0% | 10% | -7 | 11µM* | -2 | 0 | PR8 titer=8
Cc1ccc2c(CN3CCCCC3C)cc(=O)oc2c1 (stereo unspecified) | -6% | -1% | -1% | 6 | 2% | 5 | .
OC(c1ccccc1)(c1nc(-c2ccc(Cl)cc2)cs1)C(F)(F)F (stereo unspecified) | -3% | . | . | . | . | . | .
COc1ccc2[nH]c3c(c2c1)CCNC3 | -1% | . | 7% | . | 18µM* | . | 13
O=C(CSc1nc2ccccc2c(=O)n1-c1ccc(F)cc1)Nc1cc(S(=O)(=O)N2CCOCC2)ccc1Cl | -7% | 4% | 5% | -5 | 13µM* | 1 | 6
S=C(NCCc1ccccc1)N1CCn2cccc2C1c1cccnc1 (stereo unspecified) | -6% | 2% | -17% | 1 | . | 17 | .
Cc1[nH]n(-c2ccccc2)c(=O)c1-c1ccccc1 | 2% | 4% | 12% | -4 | 1% | -3 | .
COc1ccc(OC)c(NC(=O)N(C)CCc2c(C)nn(C)c2C)c1 | 0% | . | . | . | . | . | .
CN(Cc1ccccc1)C(=O)COC(=O)c1ccccc1NS(=O)(=O)c1cccc(N)c1 | -3% | 7% | -2% | 2 | 22µM* | 7 | 1
O=C(CCc1nc2ccccc2[nH]1)NC1CCCCC1 | -3% | 4% | 3% | 7 | ? | 4 | .
COc1ccc(CN(C(=O)c2ccc(C)cc2)c2cccc(N)c2)cc1 | -1% | . | 1% | . | . | . | .
Cc1ccc(S(=O)(=O)N2CCCCC2)cc1C(=O)N(C)CC(=O)Nc1ccc(Cl)c(C(F)(F)F)c1 | 1% | -1% | -2% | -6 | 10µM* | 0 | -14
O=C(CSc1nnc(Nc2ccccc2)s1)Nc1cccc(S(=O)(=O)N2CCCCC2)c1 | -12% | 0% | 2% | 58* | 11µM* | 49* | ?
CC1C(=O)N(c2ccc(S(=O)(=O)N(C)C)cc2)C1(/C=C/c1ccccc1)C(=O)NC1CCCC1 (stereo unspecified) | -5% | 0% | -8% | -5 | 8.9µM* | 3 | 18
Cc1ccc2nc(-c3cccc(S(=O)(=O)N4CCCC4)c3)cn2c1 | 1% | 10% | 1% | 44 | ? | 17* | 2
Cc1nc2ccc(NC(=O)c3ccccc3)cc2c(=O)n1Cc1ccc(F)cc1 | 2% | . | . | . | . | . | .
COc1ccc(C(=O)N(C)Cc2ccc(C)o2)cc1OC1CCN(C(C)C)CC1 | -2% | 0% | 0% | -3 | 2% | 4 | .
Cc1cc(C)n2nc(SCC(=O)Nc3c(C)n(C)n(-c4ccccc4)c3=O)nc2n1 | 1% | 5% | 3% | -9 | 5µM* | 2 | 8
O=C(N/N=C/c1cc2ccccc2[nH]1)c1ccccc1Cl | -5% | 11% | -2% | 39 | ? | 16* | -11
CC(C)CCNC(=O)CN1C(=O)CSc2ccc(S(=O)(=O)N3CCCCC3)cc21 | 1% | . | . | . | . | . | .
CN(c1ccc(C(=O)N2CCCCC2)cc1)S(C)(=O)=O | -10% | -1% | 8% | -16 | 14µM* | -3 | 5
SMILES | Tb PYK inh | LmPK inhibitor | SARS PLP yeast | Shiga toxin inh | NS1 function inh | CHX counter | Flu NS1 inh | others
O=C(Nc1ccc(S(=O)(=O)Nc2nccs2)cc1)c1cc(-c2ccccc2)nc2ccccc12 | -1% | -1% | -8% | -3 | 11µM* | -6 | 1
C=CCn1c(SCc2ccccc2)nc(O)cc1=O | -6% | -2% | -8% | 5 | 6.3µM* | 4 | 31
Cc1ccc2[nH]c(=O)c(CN(CCCN3CCOCC3)C(=O)Nc3cccc(Cl)c3)cc2c1 | 0% | 2% | -18% | -4 | -11% | 1 | .
CCCCOc1ccccc1C(=O)NNC(=S)NC(=O)c1ccccc1[N+](=O)[O-] | 5% | -1% | -4% | -14 | -93% | -1 | .
O=C(CSc1nc2ccccc2c(=O)n1-c1ccccc1Cl)Nc1cccc(S(=O)(=O)N2CCOCC2)c1 | -15% | 3% | 24% | 19 | 11µM* | -3 | 24 | PR8 titer=6.7*
CN(C)c1ccc(C=C2SC(=S)N(Cc3ccco3)C2=O)cc1 | -17% | . | . | . | . | . | .
CCOC(=O)Cc1nnc(NC(=O)Nc2ccccc2)s1 | -7% | 1% | -2% | 31 | 6% | 16 | .
C[C@]12Cc3cn4c(nc3C=C1CCC1C2CC[C@@]2(C)[C@H]1CC[C@@]2(O)C#N)nc1ccccc14 (stereo partly specified) | . | . | . | . | 40µM* | . | ?
Nc1nonc1C(=O)N/N=C/c1ccc(-c2cccc([N+](=O)[O-])c2)o1 | 6% | -10% | 1% | -5 | -5% | -6 | .
O=C(ONc1ccc(N=NC(=O)c2ccccc2O)cc1)c1ccccc1 | -13% | -21% | -9% | -9 | -4% | -3 | .
CCOc1cccc(C(=O)N(Cc2cccc(F)c2)C2CCS(=O)(=O)C2)c1 (stereo unspecified) | 0% | -4% | 9% | -3 | 2% | -3 | .
Cc1ccc2cccc(NC(=S)NC(=O)c3ccnn3C)c2n1 | 1% | 4% | ? | -6 | 16µM* | -2 | 3
COc1ccccc1NC(=O)NCC1(N(C)C)CCCCC1 | 4% | 0% | 3% | -10 | ? | -3 | -23
COc1cc(Nc2nc(SCC(=O)c3ccc(Br)cc3)nc3ccccc23)cc(OC)c1 | -4% | . | . | . | . | . | .
CCOC(=O)c1c(C)nc2cc(C)ccn12 | -3% | -3% | 13% | 27 | -16% | -1 | .
Nc1ccc(S(N)(=O)=O)cc1N | -9% | 9% | 3% | 63 | 4.5µM* | 38 | 19
CCCCNC(=O)c1cccc(-n2cnc3cccnc32)c1C | 4%[15.4 µM] | . | . | . | . | . | .
